The supplement of paper PMC10849652
Of roughly 7,900 targets only a part is listed; those with a hit were picked by preference. About 0.6% of all pairs of compound and target were hits. Values without a mark were called inactive.

What was measured:
Experiment in all cases: log2 fold change, soluble protein after heating vs DMSO (PISA); higher = thermal stabilisation; K562 cells, 10 uM, 30 min; active = over 0.2 and 3.5 SD of the protein, either way, in both replicates (recomputed)
[1] = compound: COC1=CC=C(C=C1)CN2C=CC3=C2C=C(C=C3)C(=O)NO
In short: (§1)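 K562 cells at 2×10^6 cells/mL were treated for 30 min with 10 μM compound, and aliquots were heated for 3 min over 48°C-58°C before pooling. Extraction used PBS with 0.5% NP-40 at 4°C, and soluble protein was the supernatant after 21,000xg for 90 min, measured by TMTpro 16plex LC-MS/MS with channel sums equalised. Thermal stability values, relative to control samples and from duplicates, are log2 fold changes.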

[2] = compound: CON(C)C(=O)N1N=C(c2cc(F)ccc2F)S[C@@]1(CCCN)c1ccccc1 [filanesib]
In short: as §1

[3] = compound: CO[C@H]1C[C@@H]2CC[C@@H](C)[C@@](O)(O2)C(=O)C(=O)N2CCCC[C@H]2C(=O)O[C@H]([C@H](C)C[C@@H]2CC[C@H](n3cnnn3)[C@H](OC)C2)CC(=O)[C@H](C)/C=C(\C)[C@@H](O)[C@@H](OC)C(=O)[C@H](C)C[C@H](C)/C=C/C=C/C=C/1C [zotarolimus]
In short: as §1

[4] = compound: COc1cc(C(=O)O)ccc1NC(=O)[C@@H]1N[C@@H](CC(C)(C)C)[C@](C#N)(c2ccc(Cl)cc2F)[C@H]1c1cccc(Cl)c1F [idasanutlin]
In short: as §1

[5] = compound: COc1cc(Nc2ncc3c(n2)-c2ccc(Cl)cc2C(c2c(F)cccc2OC)=NC3)ccc1C(=O)O [alisertib]
In short: as §1

[6] = compound: COc1cc2nc(-c3cc(F)ccc3O)nc(N[C@@H]3CNC[C@H]3C(C)(C)O)c2cc1OC
In short: as §1

[7] = compound: COc1cc2ncnc(Nc3ccc(F)c(Cl)c3)c2cc1OCCCN1CCOCC1 [gefitinib]
In short: as §1

[8] = compound: COc1cccc2cc(-c3nc([C@H]4CC[C@H](C(=O)O)CC4)n4ncnc(N)c34)[nH]c12
In short: as §1

[9] = compound: CS(=O)(=O)CCNCc1ccc(-c2ccc3ncnc(Nc4ccc(OCc5cccc(F)c5)c(Cl)c4)c3c2)o1 [lapatinib]
In short: as §1

[10] = compound: CS(=O)(=O)N1CCN(Cc2cc3nc(-c4cccc5[nH]ncc45)nc(N4CCOCC4)c3s2)CC1 [pictilisib]
In short: as §1

UniProt P52657, sequence (P52657 whole entry, looked up): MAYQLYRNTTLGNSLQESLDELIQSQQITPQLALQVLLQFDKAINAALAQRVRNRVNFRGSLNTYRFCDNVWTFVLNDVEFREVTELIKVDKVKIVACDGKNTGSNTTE
UniProt Q9NVI1, sequence (Q9NVI1 whole entry, looked up): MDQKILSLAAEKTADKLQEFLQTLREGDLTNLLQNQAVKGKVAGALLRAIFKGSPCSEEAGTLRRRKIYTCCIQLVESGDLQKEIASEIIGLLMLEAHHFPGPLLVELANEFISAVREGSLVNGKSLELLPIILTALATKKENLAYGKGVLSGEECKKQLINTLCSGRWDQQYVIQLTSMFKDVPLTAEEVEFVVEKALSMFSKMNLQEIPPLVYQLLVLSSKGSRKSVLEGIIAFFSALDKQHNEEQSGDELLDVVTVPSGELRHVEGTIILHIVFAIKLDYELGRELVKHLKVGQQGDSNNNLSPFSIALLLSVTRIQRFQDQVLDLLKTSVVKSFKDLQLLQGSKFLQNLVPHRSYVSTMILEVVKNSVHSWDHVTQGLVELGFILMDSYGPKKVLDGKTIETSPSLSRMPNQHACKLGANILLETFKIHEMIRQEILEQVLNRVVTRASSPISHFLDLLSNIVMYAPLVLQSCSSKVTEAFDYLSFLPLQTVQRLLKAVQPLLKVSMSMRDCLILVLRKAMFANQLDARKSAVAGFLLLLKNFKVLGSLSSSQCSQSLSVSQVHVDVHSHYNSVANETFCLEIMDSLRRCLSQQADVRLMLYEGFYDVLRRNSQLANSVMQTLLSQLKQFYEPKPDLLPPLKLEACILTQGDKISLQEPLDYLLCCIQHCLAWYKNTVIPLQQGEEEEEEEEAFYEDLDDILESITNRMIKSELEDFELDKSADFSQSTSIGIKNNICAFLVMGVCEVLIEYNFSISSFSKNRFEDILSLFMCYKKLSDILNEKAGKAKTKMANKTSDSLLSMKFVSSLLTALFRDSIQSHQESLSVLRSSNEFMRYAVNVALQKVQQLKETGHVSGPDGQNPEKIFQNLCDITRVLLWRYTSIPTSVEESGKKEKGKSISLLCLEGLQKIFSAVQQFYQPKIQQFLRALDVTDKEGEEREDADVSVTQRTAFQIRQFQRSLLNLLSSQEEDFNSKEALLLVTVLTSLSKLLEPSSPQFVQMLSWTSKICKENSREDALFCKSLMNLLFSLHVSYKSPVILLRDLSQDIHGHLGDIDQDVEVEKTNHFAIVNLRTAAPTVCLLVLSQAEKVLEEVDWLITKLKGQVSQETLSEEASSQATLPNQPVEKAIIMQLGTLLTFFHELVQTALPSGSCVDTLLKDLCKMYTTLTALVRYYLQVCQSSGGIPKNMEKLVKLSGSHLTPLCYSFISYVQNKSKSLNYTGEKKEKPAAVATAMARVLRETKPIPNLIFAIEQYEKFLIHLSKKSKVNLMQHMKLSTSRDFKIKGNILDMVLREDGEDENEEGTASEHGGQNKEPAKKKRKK
UniProt Q9BTY2, sequence (Q9BTY2 whole entry, looked up): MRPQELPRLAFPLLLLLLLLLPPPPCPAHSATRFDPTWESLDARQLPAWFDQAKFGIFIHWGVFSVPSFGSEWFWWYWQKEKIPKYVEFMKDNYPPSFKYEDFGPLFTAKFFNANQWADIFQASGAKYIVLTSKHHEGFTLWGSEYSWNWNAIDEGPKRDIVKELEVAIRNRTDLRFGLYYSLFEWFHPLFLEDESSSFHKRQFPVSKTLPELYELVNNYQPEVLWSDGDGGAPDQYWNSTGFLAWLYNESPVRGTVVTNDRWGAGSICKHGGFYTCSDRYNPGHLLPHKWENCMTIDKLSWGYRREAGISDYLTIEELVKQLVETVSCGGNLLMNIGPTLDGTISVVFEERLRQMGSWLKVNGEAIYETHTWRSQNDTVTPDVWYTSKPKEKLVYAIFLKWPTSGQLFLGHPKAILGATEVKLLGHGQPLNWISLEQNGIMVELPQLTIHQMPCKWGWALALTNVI
UniProt P39748, sequence (P39748 whole entry, looked up): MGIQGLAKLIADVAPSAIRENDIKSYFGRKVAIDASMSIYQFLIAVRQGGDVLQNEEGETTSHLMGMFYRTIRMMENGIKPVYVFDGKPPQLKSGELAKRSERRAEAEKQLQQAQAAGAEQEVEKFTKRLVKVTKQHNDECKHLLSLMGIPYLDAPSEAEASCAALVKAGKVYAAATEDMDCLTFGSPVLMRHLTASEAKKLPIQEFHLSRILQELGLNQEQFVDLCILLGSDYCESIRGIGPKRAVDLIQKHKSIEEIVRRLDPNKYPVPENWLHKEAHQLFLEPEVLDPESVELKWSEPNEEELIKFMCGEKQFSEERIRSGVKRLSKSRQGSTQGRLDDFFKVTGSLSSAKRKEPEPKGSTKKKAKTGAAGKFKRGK
UniProt Q10472, sequence (Q10472 whole entry, looked up): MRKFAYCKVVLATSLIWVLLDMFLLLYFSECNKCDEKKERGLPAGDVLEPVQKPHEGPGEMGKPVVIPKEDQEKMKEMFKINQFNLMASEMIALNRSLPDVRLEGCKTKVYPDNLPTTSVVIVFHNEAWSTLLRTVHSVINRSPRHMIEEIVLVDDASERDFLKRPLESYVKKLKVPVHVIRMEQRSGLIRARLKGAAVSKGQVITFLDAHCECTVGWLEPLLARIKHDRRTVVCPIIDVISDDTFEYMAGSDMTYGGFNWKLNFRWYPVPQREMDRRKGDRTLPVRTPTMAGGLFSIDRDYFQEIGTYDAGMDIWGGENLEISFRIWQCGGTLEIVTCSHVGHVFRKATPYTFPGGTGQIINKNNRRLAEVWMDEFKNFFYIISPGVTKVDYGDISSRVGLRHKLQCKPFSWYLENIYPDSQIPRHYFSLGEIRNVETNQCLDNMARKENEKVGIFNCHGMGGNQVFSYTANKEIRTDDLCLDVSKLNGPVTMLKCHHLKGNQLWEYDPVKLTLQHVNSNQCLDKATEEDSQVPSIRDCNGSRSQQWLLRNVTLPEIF
UniProt Q8IWJ2, sequence (Q8IWJ2 whole entry, looked up): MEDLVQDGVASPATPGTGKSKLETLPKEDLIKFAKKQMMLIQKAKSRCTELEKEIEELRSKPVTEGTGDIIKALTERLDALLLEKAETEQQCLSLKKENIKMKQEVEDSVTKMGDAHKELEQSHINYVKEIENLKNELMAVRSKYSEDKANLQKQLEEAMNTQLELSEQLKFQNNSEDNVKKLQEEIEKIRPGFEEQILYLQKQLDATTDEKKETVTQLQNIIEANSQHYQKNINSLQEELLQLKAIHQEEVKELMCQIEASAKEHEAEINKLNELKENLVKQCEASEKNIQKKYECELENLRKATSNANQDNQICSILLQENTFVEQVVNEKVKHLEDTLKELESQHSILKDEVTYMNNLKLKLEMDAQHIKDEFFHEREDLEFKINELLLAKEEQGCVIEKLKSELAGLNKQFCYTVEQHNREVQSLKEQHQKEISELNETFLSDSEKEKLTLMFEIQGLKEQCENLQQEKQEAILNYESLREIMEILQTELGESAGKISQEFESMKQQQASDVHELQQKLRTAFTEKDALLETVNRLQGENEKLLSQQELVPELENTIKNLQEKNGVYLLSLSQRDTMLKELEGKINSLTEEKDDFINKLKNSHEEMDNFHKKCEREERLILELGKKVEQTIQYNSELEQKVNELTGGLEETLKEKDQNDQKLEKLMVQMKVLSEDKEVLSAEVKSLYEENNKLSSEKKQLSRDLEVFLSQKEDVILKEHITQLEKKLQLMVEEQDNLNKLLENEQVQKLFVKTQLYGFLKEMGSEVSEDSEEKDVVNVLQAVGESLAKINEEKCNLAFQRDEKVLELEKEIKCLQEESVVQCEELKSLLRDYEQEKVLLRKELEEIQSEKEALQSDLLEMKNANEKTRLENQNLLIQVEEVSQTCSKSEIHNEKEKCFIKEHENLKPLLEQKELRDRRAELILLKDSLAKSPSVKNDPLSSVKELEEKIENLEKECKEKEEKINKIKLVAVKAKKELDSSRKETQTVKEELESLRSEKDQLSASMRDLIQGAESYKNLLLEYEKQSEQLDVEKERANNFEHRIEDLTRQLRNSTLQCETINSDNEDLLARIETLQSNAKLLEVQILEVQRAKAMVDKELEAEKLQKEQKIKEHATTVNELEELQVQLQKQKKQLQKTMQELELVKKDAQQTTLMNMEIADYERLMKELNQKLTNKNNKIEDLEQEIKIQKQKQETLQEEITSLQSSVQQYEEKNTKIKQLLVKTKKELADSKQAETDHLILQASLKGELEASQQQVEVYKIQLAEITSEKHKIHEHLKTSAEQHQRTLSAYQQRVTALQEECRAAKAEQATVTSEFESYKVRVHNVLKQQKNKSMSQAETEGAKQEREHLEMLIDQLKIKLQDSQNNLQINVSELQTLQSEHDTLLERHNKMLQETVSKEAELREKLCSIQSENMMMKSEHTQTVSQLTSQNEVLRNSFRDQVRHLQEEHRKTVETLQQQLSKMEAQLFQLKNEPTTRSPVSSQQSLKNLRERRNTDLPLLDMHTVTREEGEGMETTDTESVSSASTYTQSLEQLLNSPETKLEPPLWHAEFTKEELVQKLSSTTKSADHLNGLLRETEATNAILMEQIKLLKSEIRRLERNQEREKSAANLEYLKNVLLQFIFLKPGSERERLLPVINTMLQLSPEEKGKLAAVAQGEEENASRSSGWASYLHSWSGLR
UniProt P04066, sequence (P04066 whole entry, looked up): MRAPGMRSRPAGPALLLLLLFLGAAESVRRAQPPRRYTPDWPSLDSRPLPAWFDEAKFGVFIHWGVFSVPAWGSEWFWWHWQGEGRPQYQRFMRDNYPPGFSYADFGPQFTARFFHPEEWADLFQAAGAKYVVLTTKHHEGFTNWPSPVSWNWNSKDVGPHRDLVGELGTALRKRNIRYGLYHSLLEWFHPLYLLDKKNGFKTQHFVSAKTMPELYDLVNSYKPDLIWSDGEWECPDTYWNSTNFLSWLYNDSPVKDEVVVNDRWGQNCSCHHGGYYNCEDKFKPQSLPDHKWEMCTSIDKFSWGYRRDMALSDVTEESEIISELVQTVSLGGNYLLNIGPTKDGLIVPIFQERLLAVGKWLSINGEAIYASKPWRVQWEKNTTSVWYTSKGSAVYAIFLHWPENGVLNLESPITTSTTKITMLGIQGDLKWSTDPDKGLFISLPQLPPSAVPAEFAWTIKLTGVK

Target	log2 fold change [1]	log2 fold change [2]	log2 fold change [3]	log2 fold change [4]	log2 fold change [5]	log2 fold change [6]	log2 fold change [7]	log2 fold change [8]	log2 fold change [9]	log2 fold change [10]
HAX1 (UniProt O00165)	-0.056	0.017	0.004	0.04	-0.007	-0.311	-0.041	-0.014	-0.015	-0.145
FEN1 (UniProt P39748)	0.06	-0.215	0.027	-0.099	0.019	0.039	-0.029	0.096	-0.098	-0.005
HOMER1 (UniProt Q86YM7)	0.168	0.051	0.043	0.011	-0.083	-0.023	0.086	-0.042	0.073	-0.001
GTF2E2 (UniProt P29084)	-0.014	0.034	0.027	-0.03	-0.027	0	0.009	-0.056	0.022	0.031
GGA2 (UniProt Q9UJY4)	0.012	-0.09	0.069	-0.017	-0.067	0.181	-0.004	0.112	-0.027	
GLB1 (UniProt P16278)	0.002	-0.033	0.009	-0.015	-0.078	-0.015	0.031	0.045	0.024	0.006
FUCA1 (UniProt P04066)	-0.014	-0.057	-0.025	-0.044	-0.004	-0.113	0.003	0.1	0.047	0
FERMT3 (UniProt Q86UX7)	0.046	-0.037	0.033	-0.068	-0.104	0	-0.007	0.001	-0.006	0.009
HIST2H2BF isoform 2 (UniProt Q5QNW6)	0.062	0.248	-0.163	0.437	0.081	-0.112	0.053	-0.314	0.047	-0.137
GNAI3 (UniProt P08754)	-0.041	-0.002	-0.081	-0.004	-0.124	0.066	0.118	-0.013	0.009	0.059
FANCI (UniProt Q9NVI1)	0.004	-0.189	-0.01	-0.014	-0.015	-0.113	-0.034	0.033	0.001	0
H2AFX (UniProt P16104)	-0.06	0.393	-0.3	0.484	-0.007	-0.136	0.049	-0.361	0.054	-0.215
GEMIN2 (UniProt O14893)	-0.099	0.132	-0.093	0.034	-0.017	-0.045	0.032	-0.029	0.034	0.016
GIGYF2 (UniProt Q6Y7W6)	0.005	0.008	0.016	0	-0.023	0.07	-0.043	-0.026	-0.016	-0.027
HNRNPUL1 (UniProt Q9BUJ2)	0.033	0.047	-0.043	0.03	0.01	0.023	-0.02	0.009	0.031	0.014
GATA1 (UniProt P15976)	-0.023	0.001	-0.05	-0.034	0.02	0.07	0.014	-0.087	0.008	-0.021
HRAS (UniProt P01112)	0.008	-0.023	-0.049	0.075	-0.157	-0.044	0.021	-0.015	0.076	0.012
GCC2 (UniProt Q8IWJ2)	-0.037	0.137	0.074	0.065	-0.046	-0.037	0.024	-0.11	0.056	0.014
GMEB2 (UniProt Q9UKD1)	-0.027	0.04	0.03	0.073	-0.009	0.053	0.038	0.027	-0.022	0.101
FUCA2 (UniProt Q9BTY2)	-0.094	0.002	-0.019	0.177	-0.044	0.011	-0.013	0.045	0.025	0.011
GPX4 (UniProt P36969)	-0.035	-0.011	-0.248 (active)	0.032	-0.02	0.003	-0.004	0.076	-0.036	-0.034
GTF3C5 isoform 3 (UniProt Q9Y5Q8)	-0.115	-0.039	0.116	-0.068	0.064	0.024	-0.003	-0.034	0.13	-0.148
GTF2A2 (UniProt P52657)	-0.067	-0.043	-0.006	-0.036	0.018	0.044	-0.028	0.032	-0.042	0.041
HTATIP2 isoform 3 (UniProt Q9BUP3)	-0.003	-0.091	0.364 (active)	-0.031	-0.029	-0.131	0.066	0.054	-0.015	0.137
GLUD1 (UniProt P00367)	-0.012	-0.118	-0.007	-0.047	-0.039	-0.001	0.076	0.057	0.178	0.367 (active)
HADHA (UniProt P40939)	0.267	0.082	0.081	-0.321	-0.035	0.155	0.209	-0.088	0.148	0.425
FOXK1 (UniProt P85037)	-0.002	0.361	1 (active)	-0.123	-0.038	0.526	0.516	0.774	0.085	0.584
GUK1 isoform 2 (UniProt Q16774)	0.215	-0.005	0.022	-0.04	-0.048	0.155	-0.05	-0.019	-0.001	0.017
GALNT1 (UniProt Q10472)	0.224	0.058	0.005	-0.033	0.047	0.044	0.066	0.034	0	0.023
FBXO6 (UniProt Q9NRD1)	-0.016	0.008	0.044	-0.17	-0.043	0.022	0.059	0.038	0.026	-0.091
